ASM inhibitor = human S-ASM enzyme inhibition; placental ASM, HMU-PC fluorogenic substrate, 60 min; 0.006% of 340,000 active; Potency, µM (doses to about 57.5 µM), most hits filed as inhibitors
Target sequence (P17405 47-631 limits assumed): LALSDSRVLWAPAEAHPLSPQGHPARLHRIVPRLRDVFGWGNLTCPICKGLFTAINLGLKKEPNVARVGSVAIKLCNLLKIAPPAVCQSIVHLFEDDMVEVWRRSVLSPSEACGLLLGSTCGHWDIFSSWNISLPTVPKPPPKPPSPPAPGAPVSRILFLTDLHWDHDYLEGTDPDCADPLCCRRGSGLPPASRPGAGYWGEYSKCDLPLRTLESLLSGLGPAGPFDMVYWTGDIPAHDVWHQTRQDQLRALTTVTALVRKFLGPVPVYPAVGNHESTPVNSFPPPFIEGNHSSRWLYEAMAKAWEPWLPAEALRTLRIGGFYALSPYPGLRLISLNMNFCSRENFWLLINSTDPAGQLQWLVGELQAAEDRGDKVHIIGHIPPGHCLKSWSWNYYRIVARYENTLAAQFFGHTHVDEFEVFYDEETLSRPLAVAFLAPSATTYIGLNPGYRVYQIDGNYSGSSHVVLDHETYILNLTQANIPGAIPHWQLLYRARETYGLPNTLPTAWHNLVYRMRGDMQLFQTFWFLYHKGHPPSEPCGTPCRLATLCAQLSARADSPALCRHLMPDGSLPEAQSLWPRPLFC
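qHTS format. ASM enzyme prepared from human placenta hydrolyses the fluorogenic substrate HMU-PC0 (9 uM final) over 60 min at 37 °C after a 10 min compound preincubation.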
p53 reactivator = mutant p53 re-activation in reporter cells. AID 504706. Potency, µM (highest dose often 92.2 µM), actives largely listed as activators. 0.063% of 320,000 active. H1299 p53-A138V BP100-luciferase reporter, luminescence, 24 h; also: nearly all actives have a fitted effect of over 45% in size
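p53-null H1299 cells stably carrying temperature-sensitive p53-A138V and a BP100-luciferase reporter were pinned with compounds (4-point, 1:5 series) and held 24 hrs at 37 deg C. Luminescence was read 10 min after detection reagent.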
AT treatment = candidate therapy for ataxia-telangiectasia | AID 485349 | F2112 A-T fibroblasts, KAP-1 phosphorylation AlphaLISA; neocarzinostatin DNA damage 30 min before lysis | Potency, µM (highest dose often 57.5 µM), actives largely listed as activators | 0.19% of 320,000 active; also: nearly all actives have a fitted effect of over 45% in size
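hTERT-immortalized A-T patient fibroblasts (F2112), 500 cells/well in OPTI-MEM, 1% FBS, got compounds for 60 min, then NCS for 30 min at 37C. Lysates were then assayed for phospho-KAP-1 by AlphaLISA (anti-pKAP1 donor, anti-KAP1 acceptor beads), 6 hr at 25C.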
N370S GC = inhibitors or activators of N370S glucocerebrosidase for Gaucher disease; P04062; Potency, µM (highest dose often 59.4 µM), most hits filed as inhibitors; 0.092% of 330,000 active; N370S GC spleen homogenate, 4MU-glucoside fluorescence
Each line names hits and unclear results; the compound was inactive in the other large screens. Compounds with a hit are over-represented: about 0.3% of the library has one in this group of screens. Calls follow the shape of the dose curve; as a rule, active = well fitted curve in the direction sought with a large enough effect; inconclusive = small, poorly fitted or top-dose-only effect, or another doubt; inactive = no such curve, though single readings can be large; an effect the other way counts as inactive or inconclusive.

C#CCOCCOCCOCCNc1nc(N2CCN(C(=O)CCCCCCCCCCNC(=O)[C@@H](CCSC)n3cc(CCO)nn3)CC2)nc(N2CCN(C(=O)CCCCCCCCCCNC(=O)[C@H](CCCN=C(N)N)n3cc(C[C@@H](C)CC)nn3)CC2)n1	ASM inhibitor inconclusive, N370S GC 7.9µM
Cc1cc2nc3n(c2cc1C)CC1CC(C(=O)NCc2ccccc2)N(C)C31 (centres undefined)	none
C(=N\Nc1nc2ccccc2[nH]1)/c1ccccn1	p53 reactivator inconclusive
CCCN(CCC)c1ccc(/C=C/c2ccc3cc(OCC)ccc3n2)cc1	p53 reactivator inconclusive, AT treatment 28µM, N370S GC inconclusive
CC(C)C[C@H](NC(=O)[C@H](Cc1ccccc1)NC(=O)[C@H](Cc1ccccc1)NC(=O)[C@@H](N)CO)C(=O)N[C@@H](CCCN=C(N)N)C(=O)N[C@@H](CC(N)=O)C(=O)O	none (no result: ASM inhibitor, p53 reactivator, AT treatment)
CN1C(C(=O)NCC2CC2)CC2Cn3c(nc4cc(Cl)c(Cl)cc43)C21 (centres undefined)	AT treatment 35µM
CC1CC=CC2C1C(=O)N(Cc1ccccc1)C2c1ccc(F)c(Br)c1 (centres undefined)	none (no result: ASM inhibitor, p53 reactivator, AT treatment)
N#Cc1ccc2c(c1)C[C@]1(CCCCN3C(=O)c4ccccc4C3=O)Oc3c(c(=O)oc4ccc(F)cc34)C2O1	none (no result: ASM inhibitor, p53 reactivator)
O=C(Nc1nc(-c2ccccn2)cs1)c1cc(Cl)ccc1[N+](=O)[O-]	p53 reactivator 35µM
CCN(Cc1ccccc1)S(=O)(=O)c1ccc(C(=O)N(CCCN(C)C)c2nc3cc(C)cc(C)c3s2)cc1	ASM inhibitor inconclusive, N370S GC 14µM
CCOc1ccc(NC(=O)c2ccco2)c([N+](=O)[O-])c1	p53 reactivator 4.5µM
CN(C)CCCNc1nc(-c2ccccc2)nc2ccccc12	none
O=[N+]([O-])c1cccc(C(F)(F)F)c1	none (no result: ASM inhibitor, p53 reactivator, AT treatment)
CC[C@H](C)Cc1cn([C@@H](CCCN=C(NC(=O)OC(C)(C)C)NC(=O)OC(C)(C)C)C(=O)NCCCCCCCCCCC(=O)N2CCN(C(=O)OC(C)(C)C)CC2)nn1	N370S GC 16µM
CC(C)(C)C(=O)OCCNc1nc(-c2ccccc2)nc2ccccc12	N370S GC 0.89µM
CN1CCN(c2ncc3nc(-c4cccc(C#N)c4)c(=O)n(Cc4ccc(F)cc4)c3n2)CC1	none (no result: ASM inhibitor, p53 reactivator, AT treatment)
C#CCOCCOCCOCCNc1nc(N2CCN(C(=O)CCCCCCCCCCNC(=O)[C@H](CCCCN)n3cc(C)nn3)CC2)nc(N2CCN(C(=O)CCCCCCCCCCNC(=O)[C@H](CCCN=C(N)N)n3cc(C[C@@H](C)CC)nn3)CC2)n1	ASM inhibitor inconclusive, N370S GC 7.9µM
CC(C)CCNC(=O)C1CC2Cn3c(nc4cc(Cl)c(Cl)cc43)C2N1C (centres undefined)	none (no result: p53 reactivator, AT treatment, N370S GC)
C#CCOCCOCCOCCNc1nc(N2CCN(C(=O)CCCCCCCCCCNC(=O)[C@H](CCCCN)n3cc(C[C@@H](C)CC)nn3)CC2)nc(N2CCN(C(=O)CCCCCCCCCCNC(=O)[C@H](CCCN=C(N)N)n3cc(C[C@@H](C)CC)nn3)CC2)n1	ASM inhibitor inconclusive, N370S GC 6.3µM
Nc1ccc(C(=O)C(=O)c2ccc(N)cc2)cc1	none
Cc1cc2nc3n(c2cc1C)CC1CC(C(=O)NCC2CC2)N(C)C31 (centres undefined)	AT treatment 28µM
C#CCOCCOCCOCCNc1nc(N2CCN(C(=O)CCCCCCCCCCNC(=O)[C@H](CCCCN)n3cc(CCO)nn3)CC2)nc(N2CCN(C(=O)CCCCCCCCCCNC(=O)[C@H](CCCCN)n3cc(C[C@@H](C)CC)nn3)CC2)n1	N370S GC 14µM
C#CCOCCOCCOCCNc1nc(N2CCN(C(=O)CCCCCCCCCCNC(=O)[C@H](CCCCN)n3cc(C)nn3)CC2)nc(N2CCN(C(=O)CCCCCCCCCCNC(=O)[C@@H]([C@H](C)O)n3cc(C)nn3)CC2)n1	N370S GC inconclusive
C#CCOCCOCCOCCNc1nc(N2CCN(C(=O)CCCCCCCCCCNC(=O)[C@H](CO)n3cc(CCCCCN)nn3)CC2)nc(N2CCN(C(=O)CCCCCCCCCCNC(=O)[C@H](CCCN=C(N)N)n3cc(C[C@@H](C)CC)nn3)CC2)n1	N370S GC 13µM (no result: ASM inhibitor)
N=C1C=CC(=C(c2ccc(N)cc2)c2ccc(N)cc2)C=C1	N370S GC 3.5µM (no result: p53 reactivator, AT treatment)
COC(=O)CNc1nc(-c2ccncc2)nc2ccccc12	none
Cc1cc(C)c2sc(N(CCCN(C)C)C(=O)c3ccc(S(=O)(=O)N(C)Cc4ccccc4)cc3)nc2c1	N370S GC inconclusive (no result: ASM inhibitor)
C#CCOCCOCCOCCNc1nc(N2CCN(C(=O)CCCCCCCCCCNC(=O)[C@@H](CCC(=O)O)n3cc(CCCCCN)nn3)CC2)nc(N2CCN(C(=O)CCCCCCCCCCNC(=O)[C@H](CCCCN)n3cc(C[C@@H](C)CC)nn3)CC2)n1	ASM inhibitor inconclusive, N370S GC inconclusive
C#CCOCCOCCOCCNc1nc(N2CCN(C(=O)CCCCCCCCCCNC(=O)[C@@H](CCSC)n3cc(CCO)nn3)CC2)nc(N2CCN(C(=O)CCCCCCCCCCNC(=O)[C@H](CO)n3cc(CCCCCN)nn3)CC2)n1	N370S GC inconclusive
C#CCOCCOCCOCCNc1nc(N2CCN(C(=O)CCCCCCCCCCNC(=O)[C@H](CCCCN)n3cc(C[C@@H](C)CC)nn3)CC2)nc(N2CCN(C(=O)CCCCCCCCCCNC(=O)[C@@H]([C@H](C)O)n3cc(C)nn3)CC2)n1	N370S GC 11µM
Fc1ccccc1-c1ccc(/C=N/Nc2nc3ccccc3[nH]2)o1	p53 reactivator 35µM
CC(C)OCCCNc1nc(-c2ccccc2)nc2ccccc12	N370S GC 1.8µM (no result: p53 reactivator)
CSCC[C@H](NC(=O)[C@H](CC(C)C)NC(=O)CNC(=O)[C@H](Cc1ccc(O)cc1)NC(=O)[C@H](Cc1ccccc1)NC(=O)[C@H](CCCCN)NC(=O)[C@H](CC(N)=O)NC(=O)[C@@H]1CCCN1C(=O)[C@H](CC(=O)O)NC(=O)[C@H](C)NC(=O)[C@@H]1CCC(=O)N1)C(N)=O	none (no result: ASM inhibitor, p53 reactivator, AT treatment)
c1ccc(CCNc2nc(-c3ccncc3)nc3ccccc23)cc1	N370S GC 14µM
CC(C)C[C@H](NC(=O)[C@H](CC(C)C)NC(=O)[C@H](Cc1ccccc1)NC(=O)[C@@H](N)CO)C(=O)N[C@@H](CCCNC(=N)N)C(=O)N[C@@H](CC(N)=O)C(=O)N1CCC[C@H]1C(=O)N[C@@H](CC(N)=O)C(=O)N[C@@H](CC(=O)O)C(=O)N[C@@H](CCCCN)C(=O)N[C@@H](Cc1ccc(O)cc1)C(=O)N[C@@H](CCC(=O)O)C(=O)N1CCC[C@H]1C(=O)N[C@@H](Cc1ccccc1)C(=O)O	none (no result: ASM inhibitor, p53 reactivator, AT treatment)
CCOc1ccc(NC(=O)c2ccc(CC)s2)c([N+](=O)[O-])c1	none
Clc1ccccc1-c1nc(NCc2cccnc2)c2ccccc2n1	N370S GC 16µM (no result: ASM inhibitor, p53 reactivator, AT treatment)
COc1ccccc1-c1nnc2n1N=C(c1c(OC)cccc1OC)CS2	none (no result: ASM inhibitor, p53 reactivator, AT treatment)
